Among the data in PubChem BioAssay (NCATS) are max response and Potency values, retold here.

Where “and” joins values, the source holds several entries; their conditions need not be identical. Identical values can stand only once. Records with an inconclusive call do not appear. Calls of active or inactive are those of the source. Calls follow the shape of the dose curve; as a rule, active = well fitted curve in the direction sought with a large enough effect; inconclusive = small, poorly fitted or top-dose-only effect, or another doubt; inactive = no such curve, though single readings can be large or run the other way.
% is scaled to controls: 0 for no effect and ±100 for the full control effect; potency is read from the fitted curve at half-maximal effect.

This assay is described as follows: qHTS Assay for Identifying Gametocytocidal Compounds (AID 743244).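 As to max response: actives lower the fluorescent signal which means gametocytes are killed.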 The following applies: P. falciparum 3D7 stage III-V gametocytes, alamarBlue, 72 h; max response: stronger effect = lower value. An outline of the steps: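 Stage III–V gametocytes of P. falciparum 3D7 were seeded at 20,000 cells/well onto pre-dispensed compounds. After 72 h, 37 °C, 5% CO2, alamarBlue was added for another 24 h.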
(In qHTS, concentration-response curves come from the screen itself.)
As for `CN1CCN(C2=Nc3cc(F)ccc3Cc3ccccc32)CC1`, the max response was 29% (inactive).
With `CC(=O)Nc1ccc(OC(=O)c2ccccc2OC(C)=O)cc1`, the max response was 12.6% (inactive).
With `O=C(CCCN1CC=C(n2c(=O)[nH]c3ccccc32)CC1)c1ccc(F)cc1`, the max response was 7.51% (inactive).
The same measure, in the same setting: the value for `COc1cc(N)c(Cl)cc1C(=O)NC1CCN(Cc2ccccc2)CC1` was -0.971% (inactive); that for `CCN1CCN(C(=O)N[C@@H](C(=O)N[C@@H]2C(=O)N3C(C(=O)O)=C(CSc4nnnn4C)CS[C@H]23)c2ccc(O)cc2)C(=O)C1=O` was 14.5% (inactive); that for `CCc1cc(Cl)c(OC)c(C(=O)NC[C@@H]2CCCN2CC)c1O` was -8.19% (inactive) and -10.7% (inactive) and 19.5% (inactive).
For `CCC1Nc2cc(Cl)c(S(N)(=O)=O)cc2S(=O)(=O)N1` (stereo unspecified), the max response is 7.47% (inactive).
In the case of `CC(=O)Nc1ccc(S(=O)(=O)Nc2ccc([N+](=O)[O-])cc2)cc1`, the max response was 3.59% (inactive).
Consider `CCCCNC(=O)NS(=O)(=O)c1ccc(N)cc1`, for which the max response is 19.8% (inactive).
Regarding `FC(F)(F)C(F)(F)C(F)(F)C(F)(F)C(F)(F)C(F)(F)C(F)(F)C(F)(F)Br`, the max response was 5.68% (inactive).
Consider `CC(=O)OCC(=O)[C@H]1CC[C@H]2[C@@H]3CCC4=CC(=O)CC[C@]4(C)[C@H]3CC[C@]12C`, for which the max response was -7.41% (inactive).
Turning to `FC1(F)C(F)(F)C(F)(F)C2(F)C(F)(F)C(F)(F)C(F)(F)C(F)(F)C2(F)C1(F)F` (stereo unspecified), the max response is -4.02% (inactive).
In the case of `O=C1OC2(c3ccccc31)c1cc(Br)c(O)c(Br)c1Oc1c2cc(Br)c(O)c1Br`, the max response was -3.43% (inactive).
Turning to `CC(C)CCCC(C)N` (stereo unspecified), the max response is 6.57% (inactive).
As for `N[C@H](C(=O)O)[C@@H](O)c1ccc(O)c(O)c1`, the max response is 1.39% (inactive).
Take `CC(=O)Nc1ccc(OCC(O)CNC(C)C)cc1` (stereo unspecified): the max response is -2.82% (inactive).
For `O=C(N/N=C/c1ccc([N+](=O)[O-])o1)c1ccc(O)cc1`, the Potency is 1.12 µM (active).
With `Cn1c(=O)c2[nH]c(Br)nc2n(C)c1=O`, the max response is -3.24% (inactive).
With `CC(C)Cc1ccc(CC(=O)O)cc1`, the max response was 6.47% (inactive).
Consider `Nc1nc(Cl)nc2c1ncn2[C@@H]1O[C@H](CO)[C@@H](O)[C@@H]1F`, for which the max response was 14.9% (inactive).
As for `N#C/C(=C1\SCC(c2ccccc2Cl)S1)n1ccnc1` (stereo unspecified), the max response is 17.4% (inactive).
Still for that read-out and setting: the figure for `C/C=C/C=N/NC(=O)c1ccncc1` is -5.06% (inactive); for `C[C@H]1O[C@@H](O[C@H]2CC[C@@]3(C)[C@H](CC[C@@H]4[C@@H]3C[C@@H](O)[C@]3(C)[C@@H](C5=CC(=O)OC5)CC[C@]43O)C2)C[C@H](O)[C@@H]1O[C@H]1C[C@H](O)[C@H](O[C@H]2C[C@H](O)[C@H](O[C@@H]3O[C@H](CO)[C@@H](O)[C@H](O)[C@H]3O)[C@@H](C)O2)[C@@H](C)O1` it is -0.158% (inactive).
Same read-out and setting: the value for `CCCCCCCCCCC[C@@H](C[C@@H]1OC(=O)[C@H]1CCCCCC)OC(=O)[C@H](CC(C)C)NC=O` was -7.75% (inactive); that for `CCN(CC)CCOC(=O)C1(c2ccccc2)CCCC1` was -2.23% (inactive).
`CN1CCN(c2c(F)cc3c(=O)c(C(=O)O)cn4c3c2SCC4)CC1`: the max response was 9.27% (inactive).
Still for that read-out and setting: the value for `O=C1[C@H](CC[C@H](O)c2ccc(F)cc2)[C@@H](c2ccc(O)cc2)N1c1ccc(F)cc1` was 4.75% (inactive).
`OC(C#CCN1CCCC1)(c1ccccc1)c1ccccc1`: the max response was -3.1% (inactive).
`CC(C(=O)O)c1cccc(Oc2ccccc2)c1` (stereo unspecified): the max response was 17.6% (inactive).
Take `CC(=O)NCCCCCC(=O)O`: the max response is -5.55% (inactive).
As to `OC1C(O)C(O)C(O)C(O)C1O` (stereo unspecified), the max response was 0.49% (inactive).
Regarding `Cc1nc(-c2ccc(Cl)cc2)oc1COC(C)(C)C(=O)O`, the max response was -2.69% (inactive).
For `c1ccc(-c2nc[nH]c2-c2ccccc2)cc1`, the max response is -4.96% (inactive).
Same read-out and setting: the figure for `O=C1OC(CN2CCOCC2)CN1/N=C/c1ccc([N+](=O)[O-])o1` (stereo unspecified) is -7.98% (inactive).
For `NC(=S)N/N=C/c1cccnc1`, the max response was -11.6% (inactive).
Regarding `CCCCCCCCCCCCCC[N+](C)(C)Cc1ccccc1`, the Potency was 8.91 µM (active).
